A selection: hits, their analogues and other compounds. The true share with any hit is near 28%.
CYP2C19 inhib – blocks human cytochrome P450 2C19; AID 778; P33261; CYP2C19 Supersomes, luciferin-H EGE luminescence, 30 min; inhibition, % at 5 µM; actives 21% (n = 96,000);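 active means CYP2C19 inhibition above a set limit at 5 µM in the primary screen, cut at about 50% in these data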
DAT uptake mod – modulates human dopamine transporter uptake under cocaine; Q01959; LLC-PK1 hDAT cells, [14C]-dopamine uptake with cocaine IC80; actives deviate in either direction; B-score at 10 µM; actives 1.3% (n = 110,000); AID 449768;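 active means Z score or B-score, a plate-position-corrected score, falls beyond the plate's 99.7% confidence bounds, in either direction; inactive means both scores lie inside the 99.7% bounds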
CYP2C9 inhib – blocks human cytochrome P450 2C9; P11712; inhibition, % at 5 µM; actives 20% (n = 96,000); CYP2C9 Supersomes, luciferin-H conversion, luminescence;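 active means blocking of liver enzyme CYP2C9 beyond about 50% at 5 µM, limit read from the data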
CYP2C19 act – activators of human cytochrome P450 2C19; AID 1025; 96,000 tested, under 10 active; activation factor at 5 µM; recombinant CYP2C19, luciferin-H EGE luminescence; active compounds read high; 0 = fully inhibited enzyme, 1 = untreated enzyme; P33261;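 active means activation factor of at least 2 at 5 µM in the primary screen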
D1 allo mod – allosteric modulators of human D1 dopamine receptor; HEK293 D1, CRE-luciferase, dopamine EC30 potentiation; actives deviate in either direction; B-score at 10 µM; actives 5.9% (n = 58,000);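 active means luminescence count or its row- and column-corrected plate score outside the 99.7% band of the plate's sample wells, on either side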
Target sequence (P21728 whole entry, looked up): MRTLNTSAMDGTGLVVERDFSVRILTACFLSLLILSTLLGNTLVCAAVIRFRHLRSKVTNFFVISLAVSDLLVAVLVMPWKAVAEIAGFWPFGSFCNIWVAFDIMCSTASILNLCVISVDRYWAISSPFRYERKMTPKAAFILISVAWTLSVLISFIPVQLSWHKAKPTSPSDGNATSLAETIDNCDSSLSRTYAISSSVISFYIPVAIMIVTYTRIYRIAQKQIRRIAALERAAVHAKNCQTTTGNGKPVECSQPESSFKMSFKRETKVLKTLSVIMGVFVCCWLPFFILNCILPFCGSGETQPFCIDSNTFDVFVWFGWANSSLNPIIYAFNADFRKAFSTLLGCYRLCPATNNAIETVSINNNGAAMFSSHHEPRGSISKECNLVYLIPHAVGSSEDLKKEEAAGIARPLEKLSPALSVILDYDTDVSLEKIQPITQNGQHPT
CYP2C9 act – increases human cytochrome P450 2C9 activity; P11712; AID 1024; actives 1.4% (n = 96,000); activation factor at 5 µM; recombinant CYP2C9, luciferin-H conversion, luminescence; active compounds read high; factor 1 = untreated enzyme, 0 = blocked;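 active means activation factor of 2 or more for CYP2C9 at a 5 µM dose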
Each line names hits and unclear results; the compound was inactive in the other large screens.

COc1ccc(C(C#N)Nc2ccccc2OC)cc1 (stereo unspecified)	none (no result: D1 allo mod)
CCc1nnc(NC(=O)c2cc3ccccc3oc2=O)s1	DAT uptake mod -8.92
Cc1ccc(S(=O)(=O)N2CCC(C(=O)NCCCOC(C)C)CC2)cc1	none (no result: D1 allo mod)
O=C(CC(=O)N1CCN(c2ccccn2)CC1)Nc1ccc2nc3n(c(=O)c2c1)CCCCC3	CYP2C9 inhib 78
CCOC(=O)CSc1nc2c(sc(=S)n2-c2ccccc2OC)c(=O)n1Cc1ccco1	CYP2C19 inhib 85, DAT uptake mod -4.3, CYP2C9 inhib 55 (no result: D1 allo mod)
O=C1C2C(c3ccccc3)C=CC(c3ccccc3)C2C(=O)N1c1ccncc1 (stereo unspecified)	CYP2C19 inhib 97.1, CYP2C9 inhib 81.5 (no result: D1 allo mod)
CCOC(=S)N/C(=N\S(=O)(=O)c1ccc(C)cc1)c1ccccc1	CYP2C9 inhib 91 (no result: D1 allo mod)
CCn1c(SCc2c(F)cccc2Cl)nnc1-c1ccco1	CYP2C19 inhib 60.7 (no result: D1 allo mod)
C=CCSc1nnc(NC(=O)COc2ccc3ccccc3c2)s1	none (no result: D1 allo mod)
CCOc1ccc(NC(=O)C23CC4CC(C2)CC(c2ccccc2)(C4)C3)cc1	none (no result: D1 allo mod)
CC(C)(C)c1ccc(S(=O)(=O)N2CCN(CCC#N)CC2)cc1	CYP2C19 inhib 50.0
O=C(O)c1ccc(CSc2n[nH]c(-c3ccco3)n2)cc1	none
COc1ccc(N2CCN(C(=O)CCc3ccc(S(=O)(=O)NCC(C)C)cc3)CC2)cc1	none (no result: CYP2C19 inhib, CYP2C9 inhib, CYP2C19 act, D1 allo mod, CYP2C9 act)
CCSc1nnc(-c2cccnc2)n1-c1ccc(Cl)c(C)c1	none (no result: D1 allo mod)
Clc1ccc(-c2nnc(SCc3nc4ccccc4[nH]3)o2)c(Cl)c1	none (no result: CYP2C19 inhib, CYP2C9 inhib, CYP2C19 act, D1 allo mod, CYP2C9 act)
COc1ccc(N(CC(=O)Nc2ccc(F)c(Cl)c2)S(=O)(=O)c2c(C)noc2C)cc1	none
Cc1ccc2c(c1)N(CC(=O)NCc1cccnc1)C(=O)CO2	none (no result: CYP2C19 inhib, CYP2C9 inhib, CYP2C19 act, D1 allo mod, CYP2C9 act)
O=C(Cn1c(C(=O)N2CCc3ccccc3C2)cc2sccc21)c1ccccc1	CYP2C19 inhib 68.6, CYP2C9 inhib 64.1
CC(=O)C1=C(O)C(=O)N(C)C1c1ccccc1F (stereo unspecified)	none
Cc1cc(C)n2nc(SCc3nnc(SCc4ccccc4C)s3)nc2n1	CYP2C19 inhib 77.1 (no result: D1 allo mod)
CCOc1cc(/C=N/NC(=O)COc2ccc(Cl)cc2)ccc1OS(=O)(=O)c1ccccc1	CYP2C19 inhib 82 (no result: D1 allo mod)
CC(=O)NCCn1c(SCc2ccccc2C)nc2ccccc2c1=O	CYP2C19 inhib 79, CYP2C9 inhib 98 (no result: D1 allo mod)
CC(/C=N/NC(=O)C(O)c1ccccc1)=C\c1ccccc1 (stereo unspecified)	none (no result: D1 allo mod)
COc1cccc(NC(=O)CCS(=O)(=O)c2cccs2)c1	CYP2C19 inhib 59.6, CYP2C9 inhib 58.3
O=C(C/C=N/OCc1ccc(Cl)cc1Cl)c1ccccc1	none (no result: D1 allo mod)
CCOC(=O)N1CCC(N(CCCOC)C(=O)Nc2cccc(OC)c2)CC1	none
COC(=O)[C@H](CCSC)NC(=O)NCc1ccc(S(N)(=O)=O)cc1	none
O=C(NCC(c1cccnc1)N1CCN(c2ccccc2F)CC1)c1cccc(Cl)c1 (stereo unspecified)	CYP2C19 inhib 91, CYP2C9 inhib 95 (no result: D1 allo mod)
O=C(NCc1ccco1)c1cc2c(s1)CSC2	CYP2C9 inhib 56.5
CC(CCc1ccccc1)NC(=O)COC(=O)C1=COCCO1 (stereo unspecified)	CYP2C19 inhib 56, CYP2C9 inhib 50
CCC1(CC)C(=O)C2=C3C1[C@H](C(=O)OC)CC(C(=O)OC)C[C@H]3n1c(=O)n(-c3ccccc3)c(=O)n1[C@H]2C (stereo partly specified)	none (no result: CYP2C19 inhib, CYP2C9 inhib, CYP2C19 act, D1 allo mod, CYP2C9 act)
Cc1[nH]nc2ncc(C(=O)c3ccccc3O)cc12	none (no result: D1 allo mod)
COc1ccc(OC)c(S(=O)(=O)NCC2CCCO2)c1 (stereo unspecified)	none
CC1CCCC(NC(=O)c2ccc(CNc3c(N4CCCC4)c(=O)c3=O)cc2)C1C (stereo unspecified)	none
COc1ccc(C2CC(=O)N3CN(c4ccc(C)c(Cl)c4)CSC3=C2C#N)cc1 (stereo unspecified)	CYP2C19 inhib 77, CYP2C9 inhib 98
COc1ccc(-c2nc(-c3cccc(C)c3)nc(Cl)c2C#N)cc1	CYP2C9 inhib 69 (no result: D1 allo mod)
O=C(NC1CCCC1)C(c1ccc(Cl)cc1)N1CCOCC1 (stereo unspecified)	none
O=C(NCc1ccc(Cl)cc1)C1CCCN(S(=O)(=O)c2cnc[nH]2)C1 (stereo unspecified)	CYP2C19 inhib 99, CYP2C9 inhib 96
COc1ccc(S(=O)(=O)Cc2ccccc2)cc1N	CYP2C19 inhib 62.3, CYP2C9 act 2.2
CC1Cc2nc(SCC(=O)N3CCCC3)n(C)c(=O)c2S1 (stereo unspecified)	none
Cc1cc(NC(=O)c2cc(-c3ccncc3)nc3c(C)cccc23)no1	CYP2C19 inhib 90, CYP2C9 inhib 97
CCOC(=O)c1sc(SCC(=O)Nc2ccc(N(C)C)cc2)nc1N	CYP2C19 inhib 69, CYP2C9 inhib 57
O=C(Nc1cccc(C(F)(F)F)c1)C1CCN(S(=O)(=O)c2cnc[nH]2)CC1	CYP2C19 inhib 55, CYP2C9 inhib 82
CCCn1c2ccccc2c2nnc(SC(CC)C(=O)Nc3cc(C)on3)nc21 (stereo unspecified)	none (no result: CYP2C19 inhib, CYP2C9 inhib, CYP2C19 act, D1 allo mod, CYP2C9 act)
CCn1c(SCC(=O)Nc2ccc(C)cc2)nnc1-c1ccc(O)cc1	none (no result: CYP2C19 inhib, CYP2C9 inhib, CYP2C19 act, D1 allo mod, CYP2C9 act)
CCOC(=O)C1CCCN(C(=O)Cc2ccc(Cl)cc2)C1 (stereo unspecified)	CYP2C9 inhib 76 (no result: D1 allo mod)
CC(C)CCn1nnnc1C(c1ccc(N(C)C)cc1)N1CCN(C(=O)c2ccco2)CC1 (stereo unspecified)	CYP2C19 inhib 90, CYP2C9 inhib 66
COCC(=O)N(CCc1ccc(OC)c(OC)c1)Cc1nc2ccccc2c(=O)[nH]1	CYP2C19 inhib 57.5
CCN(C(=O)CSc1nc2cc(C(=O)OC)ccc2c(=O)n1Cc1ccco1)c1cccc(C)c1	CYP2C19 inhib 64, CYP2C9 inhib 92 (no result: D1 allo mod)
CN=C1CC(C)(C)CC(=O)/C1=C(/O)CCC(=O)NC	none (no result: CYP2C19 inhib, CYP2C9 inhib, CYP2C19 act, CYP2C9 act)
COC(=O)C1=C(C)Nc2nnnn2C1c1cc(OC)ccc1OC (stereo unspecified)	CYP2C9 inhib 61
CCC(C(=O)NCc1ccccc1OC)n1nc(C)n2c(cc3occc32)c1=O (stereo unspecified)	CYP2C19 inhib 56, CYP2C9 inhib 63 (no result: D1 allo mod)
Cc1cccc(NC(=O)CSc2nnc(-c3ccc(S(=O)(=O)N4CCCC4)cc3)o2)c1	CYP2C9 inhib 66
COc1cccc(NC(=O)CNC(=O)c2cccs2)c1	none
Cc1ccccc1Cn1c(=N)n(CC(=O)c2ccco2)c2ccccc21	none
Cn1c(=NC(=O)C2CC2)sc2cccc(F)c21	none
CCOC(=O)C1Nc2ccccc2C2C(O)C(O)CC12 (stereo unspecified)	none (no result: CYP2C19 inhib, CYP2C9 inhib, CYP2C19 act, D1 allo mod, CYP2C9 act)
Cc1ccc2cc(CN(CC3CCCO3)S(=O)(=O)c3ccccc3)c3nnnn3c2c1 (stereo unspecified)	none (no result: CYP2C19 inhib, CYP2C9 inhib, CYP2C19 act, D1 allo mod, CYP2C9 act)
COc1ccccc1C(CC(=O)Nc1nccs1)c1ccco1 (stereo unspecified)	CYP2C19 inhib 63.9, CYP2C9 inhib 54.7 (no result: D1 allo mod)
CCOc1cc(CNC2CCCC2)cc(Cl)c1OCc1ccccc1	CYP2C19 inhib 76.1 (no result: D1 allo mod)
CC1=C(C#N)C(Nc2cccc(C)n2)(C(F)(F)F)C(=O)N1 (stereo unspecified)	CYP2C19 inhib 75.3 (no result: D1 allo mod)
Cc1cccc2nc(C(F)(F)F)nc(=O)n12	none
CCNC(=O)NC1(C(=O)Nc2ccc3c(c2)OCCO3)CCCCC1	none (no result: D1 allo mod)

From PubChem BioAssay
